Compound activity from PubChem BioAssay.
TCR act = Activators of T cell receptors: qHTS campaign | AID 504894, 2011 | 330,000 tested, under 10 active | Potency, µM (highest dose often 9.22 µM), for inactives: at the top dose activation of IL-2 secretion, most hits filed as activators | primary human leukocytes, anti-CD3, IL-2 HTRF, 48 h; note: % of control where 0% means no effect
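HTRF read-out of IL-2 secretion: europium cryptate donor excited at 320nm, d2 acceptor emission at 665nm. Cells were primary human leukocytes incubated 48 hr with compounds and a-CD3 beads, supplying TCR signal only.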
FEN1 inh = qHTS Assay for the Inhibitors of Human Flap endonuclease 1 (FEN1); P39748; Recombinant FEN1 flap cleavage, fluorescence, 15 min; Potency, µM (titrated, usually from 114 µM), for the others: at the top dose activity change, negative = inhibition, actives largely listed as inhibitors; 0.35% of 390,000 active; AID 588795, 2011; note: potency is the fitted concentration of half-maximal effect; % is set by controls: 0 for no effect and ±100 for the full control effect; nearly all actives have a fitted effect of over 65% in size
Target sequence (P39748 whole entry, looked up): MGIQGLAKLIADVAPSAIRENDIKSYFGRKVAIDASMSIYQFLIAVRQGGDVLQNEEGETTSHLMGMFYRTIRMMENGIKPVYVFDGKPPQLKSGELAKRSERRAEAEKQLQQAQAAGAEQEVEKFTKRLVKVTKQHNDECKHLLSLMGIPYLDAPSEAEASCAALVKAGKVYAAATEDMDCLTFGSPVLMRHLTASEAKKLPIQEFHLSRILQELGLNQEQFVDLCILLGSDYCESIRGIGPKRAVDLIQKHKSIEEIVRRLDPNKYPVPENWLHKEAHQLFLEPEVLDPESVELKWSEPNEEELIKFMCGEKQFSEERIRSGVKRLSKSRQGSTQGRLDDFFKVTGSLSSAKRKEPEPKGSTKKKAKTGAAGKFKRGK
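Reaction started by adding substrate (50 nM final) to 10 nM enzyme after 15 min room-temperature compound preincubation. Reads at 0 and 15 min, with data normalized and fitted to a four-parameter Hill equation.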
PI5P4Ka inh = qHTS for Inhibitors of phosphatidylinositol 5-phosphate 4-kinase (PI5P4K) | max response, % | AID 652105, 2013 | PI5P4Kalpha enzyme, ADP-Glo luminescence, 60 min; active compounds read low | Phosphatidylinositol 5-phosphate 4-kinase type-2 alpha (Homo sapiens), P48426 | 1.2% of 330,000 active; active = max response of -50% or lower; inconclusive = between -30% and -50%; inactive = -30% or higher; note: value at the top dose of about 77 µM; % is set by controls: 0 for no effect and ±100 for the full control effect
Target sequence (P48426 whole entry, looked up): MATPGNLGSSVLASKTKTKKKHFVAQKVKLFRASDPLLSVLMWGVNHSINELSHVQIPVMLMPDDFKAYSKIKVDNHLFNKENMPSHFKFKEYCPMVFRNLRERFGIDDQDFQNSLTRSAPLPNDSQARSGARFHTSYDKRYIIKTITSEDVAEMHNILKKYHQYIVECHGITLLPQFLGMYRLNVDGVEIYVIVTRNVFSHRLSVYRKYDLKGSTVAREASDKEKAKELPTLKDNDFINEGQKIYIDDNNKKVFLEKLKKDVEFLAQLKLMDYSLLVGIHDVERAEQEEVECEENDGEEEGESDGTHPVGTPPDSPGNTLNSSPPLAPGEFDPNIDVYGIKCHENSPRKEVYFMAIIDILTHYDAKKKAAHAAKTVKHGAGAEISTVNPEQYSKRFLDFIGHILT
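Human PI5P4Kalpha with substrate in 0.038 M HEPES pH 7.4, 0.28 mM EGTA, 0.1% CHAPS, 5% DMSO; reaction started with 5 microM ATP (final), 60 min at room temperature. ADP formed read by ADP-Glo luminescence.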
VDR inh = Inhibitors of the vitamin D receptor (VDR): qHTS. Vitamin D3 receptor (Homo sapiens), P11473. VDR-SRC2-3 peptide fluorescence polarization, 2 h. Potency, µM, without a hit: max response, negative = inhibition, actives largely listed as inhibitors. 0.93% of 400,000 active. AID 504847, 2011; note: potency is the fitted concentration of half-maximal effect; % is set by controls: 0 for no effect and ±100 for the full control effect
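Measured by FP: displacement of SRC2-3 coactivator peptide from VDR by library compounds, following a two-hour ambient incubation.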
PLK1 PBD inh = qHTS for Inhibitors of PLK1-PDB (polo-like kinase 1 - polo-box domain): Primary Screen; 2.8% of 360,000 active; AID 720504, 2013; Potency, µM, for the others: max response, negative = inhibition, actives largely listed as inhibitors; Plk1 PBD binding of FITC phosphopeptide, fluorescence polarization; note: potency is the fitted concentration of half-maximal effect; series mostly up to about 57 µM; % is set by controls: 0 for no effect and ±100 for the full control effect; nearly all actives have a fitted effect of over 65% in size
WRN helicase inh = qHTS for Inhibitors of WRN Helicase; Bifunctional 3'-5' exonuclease/ATP-dependent helicase WRN (Homo sapiens), Q14191; WRN helicase unwinding, fluorescent forked duplex, kinetic; Potency, µM (top dose mostly 114 µM), for the others: top-dose activity change, negative = inhibition, hits mostly inhibitors; 0.46% of 360,000 active; AID 651768, 2012; note: potency is the fitted concentration of half-maximal effect; % is set by controls: 0 for no effect and ±100 for the full control effect; nearly all actives have a fitted effect of over 55% in size
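Kinetic red-fluorescence monitoring (525/598 nm) tracks WRN helicase activity after 100 nM fluorophore-quencher forked duplex and 2 mM ATP are added to 20 nM enzyme pretreated 15 min at room temperature with compound.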
Starred values were filed as active, the others as inactive; ? = inconclusive; . = no result shown; [ ] = another dose, or the depositor's remark. Shown are actives, neighbours in structure and some others; about 3.7% of the full set was active somewhere. Unless noted, calls come from the whole dose curve; as a rule, active = well fitted curve in the direction sought with a large enough effect; inconclusive = small, poorly fitted or top-dose-only effect, or another doubt; inactive = no such curve, though single readings can be large; an effect the other way counts as inactive or inconclusive.

SMILES | TCR act | FEN1 inh | PI5P4Ka inh | VDR inh | PLK1 PBD inh | WRN helicase inh
c1ccc(CNc2ncnc3ccc(-c4ccc5c(c4)OCO5)cc23)cc1 | . | . | . | -21.2% | . | .
Cc1cc(=O)[nH]c(/N=C(\N)Nc2ccc3c(c2)OCCO3)n1 | -3.2% | -6.2% | 4.3 | 0.2% | -1.9% | 1.8%
COc1cc(C(=O)O/N=C2\C=CC(=O)C(C)=C2)cc(OC)c1OC | 0.6% | 3.8% | . | ? | 21.2µM* | 4.3%
CCc1cccc2c(-c3ccccc3)nc(SCC(=O)Nc3ccc(OC)cc3)nc12 | . | 2.1% | . | 1.5% | . | .
Cc1ccc(-c2cc[n+](Cc3ccccc3)cc2)cc1 | -7.9% | 1.8% | -13.6 | ? | 18.9µM* | 4.1%
COc1cc(NC(=S)N2CCN(CCO)CC2)c(OC)cc1Cl | 1.0% | -0.2% | -7.0 | -14.7% | -7.4% | -0.8%
CSc1ccccc1C(=O)Nc1ccccc1C(=O)NC(C)C | -1.9% | 0.7% | -19.9 | 79.4µM* | 29.9µM* | -6.3%
COc1cc([N+](=O)[O-])cc(/C=N/NC(=O)c2cc(C)nc3ccccc23)c1O | -2.9% | 4.3% | -26.7 | 0.1% | 4.4% | -11.5%
CCc1nn2c(=O)cc(COc3ccc(/C=C4\C(=N)N5N=C(C)SC5=NC4=O)cc3)nc2s1 | -0.1% | ? | -72.3* | -8.2% | ? | ?
COc1ccc(C(=O)Oc2c(Sc3ccccc3)c(C)nn2-c2ccccc2)cc1OC | . | 3.0% | . | -28.5% | . | .
COc1ccc(CNC(=O)Cc2ccc(NC(=O)N3CCCCc4ccccc43)cc2)cc1 | . | -2.3% | . | -0.9% | . | .
O=C(Nc1ccc(F)cc1)Nc1ccc(Cl)cn1 | . | -3.0% | . | 2.6% | -2.3% | 7.4%
O=C(O)/C=C/C(=O)N1CCN(c2ccc(F)cc2)CC1 | 2.0% | 3.1% | -12.6 | -6.5% | 18.9µM* | -23.8%
O=C(N/N=C/c1cc(Cl)cc([N+](=O)[O-])c1O)c1cc(-c2ccccn2)nc2ccccc12 | 4.5% | 10.5% | -62.1* | 2.7% | ? | -17.2%
O=C(Nc1ccc(Cl)cc1)OCCn1nnnc1C(c1ccccc1Cl)N1CCOCC1 (centres undefined) | . | -9.1% | -0.6 | ? | 21.2µM* | -4.0%
O=C1NNC(c2ccccc2)=N/C1=C\c1ccco1 | 1.0% | -2.6% | -52.5* | -11.9% | ? | -26.9%
O=C(CSc1nc(=O)n(Cc2ccncc2)c2c1CCC2)Nc1ccccc1 | . | -1.3% | . | 18.5% | . | .
CCOc1ccc(N(CC(=O)NC2CCCCC2)S(=O)(=O)c2c(C)noc2C)cc1 | 7.4%[46.1 µM] | -2.9% | -1.1 | ? | 29.9µM* | 1.3%
COc1ccc(CN2C(=O)c3ccccc3C2C(=O)NC2CCCC(C)C2C)c(OC)c1 (centres undefined) | 3.4% | 3.1% | 0.4 | -0.9% | 3.7% | 4.1%
Cc1cccn2c(=O)cc(COc3cccc(NC(=O)COc4ccc(F)cc4)c3)nc12 | . | -10.4% | . | -1.9% | . | .
COc1ccccc1C(=O)N/C(=C\c1ccc(Br)cc1)C(=O)NCC(=O)O | -4.3%[46.1 µM] | -0.3% | 12.5 | -13.9% | -10.3% | -2.6%
CCOC(=O)c1sc(NC(=O)c2ccc(OC)cc2)nc1C | . | 15.2% | -0.8 | 19.5% | 6.8% | -3.6%
O=C(NCCS(=O)(=O)N1CCN(c2ccccc2F)CC1)c1ccccc1C(F)(F)F | . | 14.9% | . | -3.3% | . | .
CC(=O)N1c2ccc(S(=O)(=O)N3CCCC3)cc2CC1C(=O)NCc1cccc(F)c1 (centres undefined) | -1.3% | 18.3% | -15.7 | -31.2% | 23.8µM* | 2.9%
CCn1nnnc1NC(=O)c1cc(OC)c(OC)c(OC)c1 | -5.5% | 10.5% | 3.1 | ? | 26.7µM* | 1.2%
SMILES | TCR act | FEN1 inh | PI5P4Ka inh | VDR inh | PLK1 PBD inh | WRN helicase inh
CCOC(=O)/C(=C\c1cn(C)c2ccccc12)[N+](=O)[O-] | -6.6%[46.1 µM] | 6.0% | -0.4 | 50.1µM* | 1.68µM* | ?
CCOC(=O)N1CCN(/[N+]([O-])=N/Oc2ccc([N+](=O)[O-])cc2[N+](=O)[O-])C(C)C1 (centres undefined) | . | -16.9% | . | -14.8% | . | .
CC1CCc2c(sc(NC(=O)Cn3nc(C(F)(F)F)c4c3CCCCC4)c2C#N)C1 (centres undefined) | . | -7.6% | . | -21.2% | 26.7µM* | -5.1%
COc1ccc(S(=O)(=O)Nc2ccc(Oc3ncccn3)c(Cl)c2)cc1 | 0.2% | 7.7% | ? | -23.0% | 5.32µM* | 5.2%
Cc1cccc(CNC(=O)c2cnc3sc(N4CCCCCC4)nn3c2=O)c1 | . | 10.4% | . | 2.8% | . | .
Cc1nn(-c2ccccc2)c(OC(=O)C(C)(C)C)c1Sc1ccccc1 | . | 3.7% | . | 79.4µM* | . | .
CC(C)NC(=O)c1ccccc1NC(=O)C1COc2ccccc2O1 (centres undefined) | 5.2%[46.1 µM] | -4.7% | -8.7 | ? | 26.7µM* | 2.9%
CCCn1c(/N=C/c2ccccc2O)nc2ccccc21 | -6.4% | 6.6% | 0.8 | -3.7% | -5.2% | -7.9%
Cc1ccccc1-c1noc(-c2ccccc2OCC(=O)Nc2ccccc2[N+](=O)[O-])n1 | . | -2.4% | . | 10.9% | . | .
O=S(=O)(NN1CCOCC1)c1cc(Cl)cc(Cl)c1O | 2.9% | -6.4% | 4.1 | ? | 15µM* | ?
O=S(=O)(Nc1nc2ccccc2nc1Nc1ccc(N2CCOCC2)cc1)c1cc(Cl)ccc1Cl | 0.4%[46.1 µM] | -1.1% | -2.5 | -23.1% | 11.9µM* | 4.6%
Cc1ccc(NC(=O)Cn2c(O)c(N=NC(N)=O)c3ccccc32)cc1 | -1.4% | -20.0% | -0.8 | -2.6% | -1.5% | -19.3%
COC(=O)C1=C(C)N(c2cc(C)cc(C)c2)/C(=C/c2ccc(O)cc2)C1=O | -3.0% | -15.5% | 5.4 | 50.1µM* | -14.2% | -5.6%
Cn1c(=O)[nH]c(NCCc2ccc(O)cc2)c([N+](=O)[O-])c1=O | 4.2% | 3.6% | -71.4* | -2.6% | 2.0% | -34.8%
O=C(O)c1ccccc1-c1c2cc(Br)c(=O)c(Br)c-2oc2c(Br)c(O)c(Br)cc12 | . | . | . | 35.5µM* | . | .
CC(=O)OCCn1c(=O)c2cc3c(=O)n(CCOC(C)=O)c(=O)c3cc2c1=O | -1.1% | -5.3% | -16.6 | 3.6% | 11.9µM* | 4.5%
NNc1nc2c(-c3ccc(F)cc3)nnn2c2ccccc12 | -4.0% | 28.2µM* | -29.0 | 5.1% | 4.9% | -4.2%[11.6 µM]
COc1cccc(CN2C(=O)NC3(CCCCCC3)C2=O)c1 | 2.2% | 3.2% | -0.5 | 5.8% | -2.1% | -25.6%
O=S(=O)(c1ccc(Cl)cc1)N1CCN(c2nc(-c3ccccc3)nc3ccccc23)CC1 | . | -21.6% | . | -13.6% | . | .
CCCCCC/C=C/c1ccc(OC)c(C2C3C=CCC(C)C3C(=O)N2Cc2ccccc2)c1 (centres undefined) | . | 6.7% | . | -15.0% | . | .
Cc1ccc(CNC(=O)C2CCCN(S(=O)(=O)c3ccc4c(ccn4C)c3)C2)cc1 (centres undefined) | . | 15.0% | . | -2.8% | . | .
